In PubChem BioAssay AID1159580 (chemical genetic matrix, 2015):
The whole screen tested about 5,500 compounds, of which about 2,000 (36%) were called active. Another 18% or so got no clear call; they are omitted. Rule as the data show it: active = normalized growth mostly below about 0.91 (no sharp cut-off); inconclusive = no clear call, values can overlap the other calls; inactive = mostly above about 0.92. Some of the results follow.

Assay: chemical genetic growth profiling, strain panel (AID 1159580);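 also: tested at 20 µM; growth read once vehicle control cultures reached saturation at 30 °C; 1 = growth at the plate median or of vehicle wells; lower values mean less growth of the strain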
Details: S. cerevisiae deletion strains, growth OD

Measured: normalized growth

CCOCN(C(=O)CCl)c1c(C)cccc1CC
inactive: locus YAL013W, strain DEP1, active compounds read low 0.995 | locus YAL021C, strain ccr4, active compounds read low 0.988 | locus YAL026C, strain drs2, active compounds read low 0.998 | locus YAL030W, strain snc1, active compounds read low 0.992 | locus YBL061C, strain skt5, active compounds read low 0.994 | locus YBR009C, strain hhf1, active compounds read low 0.994 | locus YBR021W, strain FUR4, active compounds read low 1.01 | locus YBR023C, strain chs3, active compounds read low 0.98 | locus YBR171W, strain sec66, active compounds read low 0.971 | locus YBR229C, strain ROT2, active compounds read low 0.992 | locus YBR231C, strain swc5, active compounds read low 0.989 | locus YBR279W, strain paf1, active compounds read low 0.999 | locus YCL011C, strain gbp2, active compounds read low 0.998 | locus YCL016C, strain dcc1, active compounds read low 0.991 | locus YCL029C, strain bik1, active compounds read low 0.976 | locus YCL061C, strain MRC1, active compounds read low 0.98 | locus YCL069W, strain vba3, active compounds read low 0.992 | locus YCR088W, strain abp1, active compounds read low 0.984 | locus YDL005C, strain med2, active compounds read low 0.982 | locus YDL035C, strain GPR1, active compounds read low 0.99 | locus YDL040C, strain nat1, active compounds read low 1 | locus YDL074C, strain BRE1, active compounds read low 1.03 | locus YDL101C, strain DUN1, active compounds read low 0.983 | locus YDL134C, strain PPH21, active compounds read low 0.995 | locus YDL185W, strain tfp1, active compounds read low 0.967 | locus YDL192W, strain arf1, active compounds read low 0.979 | locus YDR001C, strain nth1, active compounds read low 0.991 | locus YDR069C, strain doa4, active compounds read low 0.987 | locus YDR101C, strain arx1, active compounds read low 0.98 | locus YDR137W, strain rgp1, active compounds read low 0.975 | locus YDR150W, strain NUM1, active compounds read low 0.954 | locus YDR159W, strain sac3, active compounds read low 0.959 | locus YDR162C, strain NBP2, active compounds read low 1 | locus YDR195W, strain ref2 0.982 | locus YDR297W, strain sur2, active compounds read low 0.986 | locus YDR318W, strain mcm21, active compounds read low 0.985 | locus YDR334W, strain swr1, active compounds read low 0.986 | locus YDR335W, strain msn5, active compounds read low 0.998 | locus YDR388W, active compounds read low 0.978 | locus YDR392W, strain spt3, active compounds read low 0.975 | locus YDR502C, strain sam2, active compounds read low 0.974 | locus YEL003W, strain gim4, active compounds read low 0.996 | locus YEL037C, strain rad23, active compounds read low 0.994 | locus YEL061C, strain CIN8 (second series), active compounds read low 0.994 | locus YEL061C, strain CIN8, active compounds read low 0.991 | locus YER015W, strain faa2, active compounds read low 0.993 | locus YER016W, strain bim1, active compounds read low 0.994 | locus YER110C, active compounds read low 0.978 | locus YER111C, strain swi4, active compounds read low 0.997 | locus YER155C, strain BEM2 (second series), active compounds read low 0.972 | locus YER155C, strain BEM2, active compounds read low 0.993 | locus YER167W, strain BCK2, active compounds read low 0.995 | locus YFR010W, strain ubp6, active compounds read low 0.992 | locus YGL078C, strain dbp3, active compounds read low 0.979 | locus YGL086W, strain mad1, active compounds read low 0.983 | locus YGL167C, strain pmr1, active compounds read low 0.985 | locus YGL173C, strain kem1, active compounds read low 0.976 | locus YGL227W, strain vid30, active compounds read low 0.983 | locus YGL240W, strain doc1, active compounds read low 0.985 | locus YGL248W, strain PDE1, active compounds read low 0.981 | locus YGL253W, strain hxk2, active compounds read low 0.981 | locus YGR078C, strain PAC10, active compounds read low 1 | locus YGR135W, strain pre9, active compounds read low 0.982 | locus YGR229C, strain SMI1, active compounds read low 1.01 | locus YGR252W, strain gcn5, active compounds read low 1.04 | locus YHR013C, strain ard1, active compounds read low 0.988 | locus YHR027C, strain rpn1, active compounds read low 0.98 | locus YHR030C, strain SLT2, active compounds read low 0.982 | locus YHR079C, strain IRE1 (second series), active compounds read low 0.979 | locus YHR094C, strain hxt1, active compounds read low 0.968 | locus YHR129C, strain ARP1, active compounds read low 0.963 | locus YHR142W, strain chs7, active compounds read low 1.04 | locus YHR200W, strain rpn10, active compounds read low 0.988 | locus YIL066C, strain RNR3, active compounds read low 0.976 | locus YIL073C, strain SPO22, active compounds read low 0.856 | locus YIL125W, strain kgd1, active compounds read low 0.997 | locus YIR030C, strain dcg1, active compounds read low 0.972 | locus YJL092W, strain hpr5, active compounds read low 0.985 | locus YJL095W, strain BCK1 (second series), active compounds read low 0.996 | locus YJL095W, strain BCK1, active compounds read low 1 | locus YJL115W, strain asf1, active compounds read low 0.976 | locus YJL129C, strain trk1, active compounds read low 1.01 | locus YJL134W, strain LCB3, active compounds read low 0.987 | locus YJL154C, strain vps35, active compounds read low 0.979 | locus YJL164C, strain tpk1, active compounds read low 0.994 | locus YJL166W, strain qcr8, active compounds read low 0.991 | locus YJL168C, strain set2, active compounds read low 0.984 | locus YJL187C, strain SWE1 (second series), active compounds read low 0.979 | locus YJL187C, strain SWE1, active compounds read low 0.988
